Bioassay records from PubChem BioAssay.
HCV inh: inhibitors of hepatitis C virus infection; Huh7.5.1 HCVcc-Cre infection, luciferase reporter, 44 h; Potency, µM (highest dose often 41.8 µM), without a hit: at the top dose activity change, negative = inhibition, most hits filed as inhibitors; hit rate 3.4% among 340,000; further: potency means the concentration at half of the fitted maximal effect
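Compounds are dispensed onto cells plated 4 h earlier at 1,000 per well, with HCVcc-Cre virus (about 0.5 moi) added next. Following 44 h of culture, luminescent signal is measured for 15 sec after 15 min with substrate at room temperature.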
Pf growth 48h: inhibits P. falciparum growth in the first generation, 48 h; P. falciparum luciferase growth in erythrocytes, 48 h; Potency, µM (top dose mostly 28.7 µM), inactives show top-dose activity change, negative = inhibition, most hits filed as inhibitors; hit rate 5.9% among 310,000; AID 504832; further: potency means the concentration at half of the fitted maximal effect
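Erythrocytes infected with P. falciparum carrying an integrated firefly luciferase reporter (2% hematocrit, 0.1% parasitemia final) were exposed to compounds in RPMI 1640 with 0.5% Albumax at 37 C, 5% CO2. Growth inhibition was scored as reduced luminescence.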
HCMV antiviral: inhibitors of human cytomegalovirus; AID 1259415; HFF cells, HCMV-luciferase reporter, 72 h; hits give low values; activity change, negative = inhibition, % at 57.5 µM; hit rate 4.5% among 410,000; in the data active means activity change below about -60%; inconclusive means no clear call, values can overlap the other calls; inactive means above about -39%
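Cell-based, HFFs, 1000 cells/well, 16 h 37C; cpds in DMSO + HCMV-luc, MOI 1 PFU/cell; 72 h 37C; OneGlo luminescence after 5 min RT; norm. to buffer vs Salinomycin 10uM.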
Pf growth 96h: P. falciparum growth inhibition at 96 hours | hit rate 6.9% among 320,000 | Potency, µM (highest dose often 28.7 µM), inactives show at the highest dose activity change, negative = inhibition, hits mostly inhibitors | AID 504834 | P. falciparum luciferase reporter growth, 96 h; further: potency means the concentration at half of the fitted maximal effect
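P. falciparum expressing integrated firefly luciferase grown in erythrocytes (2% hematocrit, 0.05% parasitemia final) with compounds for 96 hours at 37 C, 5% CO2. Growth inhibition read as loss of luminescence after adding luciferase detection reagent.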
Starred values were filed as active, the others as inactive; ? = inconclusive; nt = no result given. Rows were chosen to be rich in hits. Some 13% of all compounds tested hit in one or more screens of this group. Unless noted, the call rests on the fitted dose curve; in most records, active means well fitted inhibition curve with a large enough effect; inconclusive means small, poorly fitted or top-dose-only effect, or another doubt; inactive means no such curve, though single readings can be large or run the other way. On the % scale 0 is the no-effect control and ±100 the full control effect.

SMILES	HCV inh	Pf growth 48h	HCMV antiviral	Pf growth 96h
Cc1ccc(Cl)cc1NC(=S)N(Cc1ccco1)C(C)c1cccs1 (stereo unspecified)	5%	15µM*	-32	?
COc1ccc(S(=O)(=O)NCC2CCCN(Cc3ccc(OC)cc3F)C2)cc1 (stereo unspecified)	?	9%	0	?
Cc1cccc(NC(=O)c2nc[nH]c2C(=O)NCCCCCNC(=O)OC(C)(C)C)c1	?	2.6µM*	5	?
Cc1c(Br)c([N+](=O)[O-])nn1CC(=O)NC1CCCCCC1	-4%	-12%	?	1.5µM*
COC(=O)c1c(NC(=O)CSc2nccn2C)sc(C)c1C	?	?	-3	-10%
Cc1ccc(-c2csc3ncnc(N4CCN(S(=O)(=O)c5ccc(C#N)cc5)CC4)c23)cc1	nt	nt	-8	nt
COC(=O)/C(=C\c1ccc([N+](=O)[O-])cc1)NC(=O)c1ccccc1	-14%	nt	-15	nt
COc1cc(OC)c(NS(=O)(=O)c2ccc3c(c2)CCCN3C(C)=O)cc1Cl	nt	nt	-34	nt
CC(=O)Nc1ccc(NC2=CC(=O)c3ccccc3C2=O)cc1	2%	?	38	0.59µM*
COc1ccc(C)cc1N(CC(=O)NCCSCc1cccc(Cl)c1)S(C)(=O)=O	?	0%	-22	12µM*
Cc1ccc(C2(c3ccccc3)NC(=O)N(CC(=O)NCc3ccco3)C2=O)cc1C (stereo unspecified)	?	?	?	5.9µM*
Cc1ccc(C(=O)CC(=O)c2ccc(C)cc2O)cc1	?	-61%	49	7.4µM*
COCCNC(=O)C1(C)CCN(C(=O)c2sc(-c3ccccc3)nc2C)C1 (stereo unspecified)	nt	nt	31	nt
O=C(Cn1cc(S(=O)(=O)Cc2ccccc2Cl)c2ccccc21)Nc1ccc(F)cc1F	nt	nt	0	nt
CCCCCN1C(C(=O)c2ccccc2)=C(NC(C)=O)c2ccccc2S1(=O)=O	nt	nt	-70*	nt
O=C(Nc1c(Cl)cccc1Cl)c1cccc2c1C(=O)N(C1CCCCC1)C2	nt	nt	1	nt
COc1ccc(NC(=O)C2CCCN(c3c4c(nc5ncnn35)CCC4)C2)cc1 (stereo unspecified)	?	-20%	-37	12µM*
COc1ccc(C(c2nnnn2C(C)(C)C)N2CCN(C(=O)c3ccco3)CC2)cc1 (stereo unspecified)	8%	-33%	?	-20%
CCCn1cnnc1CNC(=O)[C@H]1O[C@@H](n2ccc(=O)[nH]c2=O)[C@H](O)[C@@H]1O	nt	nt	-18	nt
COc1cc([N+](=O)[O-])ccc1NC(=O)CCCOc1cccc(C)c1C	?	8%	80	2.9µM*
CC(=O)C1=C(C)N(Cc2ccc(Cl)cc2)C(=S)NC1c1cccc(Br)c1 (stereo unspecified)	nt	nt	-9	nt
O=C(Nc1cccc(Cl)c1)O/N=C\c1ccncc1	14%	25%	6	67%
Cc1nc2nncn2c(N2CCN(c3ccccc3)CC2)c1C	nt	nt	-74*	nt
Cc1nn(C)c2c1c(-c1ccccc1)cc(=O)n2C(C)C(=O)NCc1ccc(F)cc1 (stereo unspecified)	nt	nt	-4	nt
CCCCN(C(=O)c1ccc(Cl)cc1)C1CC2CCC(C1)N2C (stereo unspecified)	11µM*	?	-7	?
SMILES	HCV inh	Pf growth 48h	HCMV antiviral	Pf growth 96h
CCSC1=C(C#N)C2(CCCCC2)C2=C(CC(C)(C)CC2=O)N1	-5%	15%	-13	?
COc1ccc(-n2nnnc2SCC(=O)Nc2ccccc2N2CCOCC2)cc1OC	-1%	-13%	-35	-23%
O=C(/C=C\c1cccs1)c1c(O)ccc2ccc(=O)oc12	-7%	-10%	-62*	?
Cc1ccc(CN2CCSc3ccc(C(=O)NCCc4ccccc4)cc32)cc1	nt	nt	70	nt
CCOC(=O)c1c(NC(=O)C(c2ccccc2)c2ccccc2)sc2c1C1CCN2CC1	?	2.1µM*	-65*	?
CC(=O)Nc1ccn(-c2ccccc2)n1	-5%	23%	25	?
Cc1ccc(N(CC(=O)N2CCN(c3ccc(Cl)cc3)CC2)S(=O)(=O)c2c(C)noc2C)cc1	nt	nt	-20	nt
COc1cc(OC)cc(-c2c(C#Cc3ccsc3)c3cc(-c4ccc5c(c4)OCCO5)ccc3n2C)c1	23%	?	-12	2.6µM*
Cc1ccccc1NC(=S)NCCc1c[nH]c2ccccc12	-3%	?	-17	?
COCC(=O)N1c2nc(-c3ccco3)nn2C2(CCCCC2)[C@@H]2CCCC[C@@H]21	nt	nt	-12	nt
COC(=O)c1ccc(S(=O)(=O)N2CCCN(Cc3cccc(Br)c3F)CC2)n1C	?	-19%	-74*	11%
COc1ccc(-c2[nH]ncc2CN2CCN(Cc3cccs3)CC2)cc1F	?	?	-35	?
